PI5P4K alpha inh: qHTS for Inhibitors of phosphatidylinositol 5-phosphate 4-kinase (PI5P4K) | AID 652105, 2013 | 1.2% of 330,000 active | PI5P4Kalpha enzyme, ADP-Glo luminescence, 60 min; hits give low values | max response, % | Phosphatidylinositol 5-phosphate 4-kinase type-2 alpha (Homo sapiens), P48426; active = max response of -50% or lower; inconclusive = between -30% and -50%; inactive = -30% or higher; also: value at the top dose of about 77 µM; % is scaled to controls: 0 for no effect and ±100 for the full control effect
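Compounds were pin-transferred onto PI5P4Kalpha and substrate in HEPES pH 7.4 buffer with EGTA, CHAPS and 5% DMSO. ATP (5 microM final) started the reaction, which ran 60 minutes at room temperature before ADP-Glo detection.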
KDM4E inh: qHTS Assay for Inhibitors of Human Jumonji Domain Containing 2E (JMJD2E); JMJD2E catalytic domain, FDH-coupled NADH fluorescence (FDH is formaldehyde dehydrogenase); Potency, µM (top dose mostly 57.1 µM), inactives show top-dose activity change, negative = inhibition, usual class: inhibitors; 1.6% of 230,000 active; active = well fitted inhibition curve with a large enough effect, not every such curve was filed as active; inconclusive = small, poorly fitted or top-dose-only effect, or another doubt; inactive = no such curve, though single readings can be large or run the other way;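 also: potency is read from the fitted curve at half-maximal effect; 0% = wells with enzyme and -100% = buffer wells without enzyme; nearly all actives have a fitted effect of over 50% in size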
Target sequence (B2RXH2 1-337 limits assumed): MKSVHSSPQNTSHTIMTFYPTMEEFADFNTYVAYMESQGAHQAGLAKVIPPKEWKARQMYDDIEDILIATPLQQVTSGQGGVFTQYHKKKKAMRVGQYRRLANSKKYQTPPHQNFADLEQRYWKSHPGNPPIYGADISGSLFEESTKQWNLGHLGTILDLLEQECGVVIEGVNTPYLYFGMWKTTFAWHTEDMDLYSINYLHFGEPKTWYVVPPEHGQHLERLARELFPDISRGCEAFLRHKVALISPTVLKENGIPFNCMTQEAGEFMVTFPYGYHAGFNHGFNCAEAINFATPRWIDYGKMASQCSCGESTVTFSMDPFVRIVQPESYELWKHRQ
BAZ2B block: qHTS Assay for Inhibitors of BAZ2B; 4.4% of 360,000 active; Potency, µM (top dose mostly 114 µM), for the others: at the highest dose activity change, negative = inhibition, most hits filed as inhibitors; AlphaScreen BAZ2B-H3K14Ac peptide displacement; also: potency is read from the fitted curve at half-maximal effect; % is scaled to controls: 0 for no effect and ±100 for the full control effect; nearly all actives have a fitted effect of over 60% in size
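AlphaScreen displacement of biotin-H3(5-23)K14Ac peptide (50 nM final) from BAZ2B (50 nM final) in PBS pH 7.4, 0.01% Tween-20; complex preformed 30 min RT, then compounds (top 110 uM) 30 min RT, beads 20 min dark.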
JMJD2A Tudor inh: qHTS Assay for Inhibitors of JMJD2A-Tudor Domain; Lysine-specific demethylase 4A (Homo sapiens), O75164; AlphaScreen JMJD2A-Tudor / H3K4me3 peptide binding; Potency, µM (titrated, usually from 114 µM), for inactives: at the top dose activity change, negative = inhibition, hits mostly inhibitors; 4.4% of 390,000 active; AID 504339, 2011; also: potency is read from the fitted curve at half-maximal effect; % is scaled to controls: 0 for no effect and ±100 for the full control effect; nearly all actives have a fitted effect of over 50% in size
L3MBTL1 inh: qHTS Assay for the Inhibitors of L3MBTL1; Lethal(3)malignant brain tumor-like protein 1 (Homo sapiens), Q9Y468; AlphaScreen L3MBTL1–H3K9me1 peptide binding; Potency, µM (highest dose often 57.1 µM), inactives show at the top dose activity, negative = inhibition, usual class: inhibitors; 0.66% of 230,000 active; AID 485360, 2010; also: potency is read from the fitted curve at half-maximal effect; % is scaled to controls: 0 for no effect and ±100 for the full control effect; nearly all actives have a fitted effect of over 60% in size
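AlphaScreen proximity signal between nickel-chelate acceptor and streptavidin donor beads (final 10 ug/mL) reports binding of 50 nM L3MBTL1 to 75 nM biotin-H3 K9me1 peptide; complex incubated with compounds 30 min at room temperature; cefsulodin titration as control.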
HP1b binding inh: HTS for Inhibitors of HP1-beta Chromodomain Interactions with Methylated Histone Tails | Chromobox protein homolog 1 (Homo sapiens), P83916 | AlphaScreen HP1-beta / biotin-H3K9me3 peptide binding | Potency, µM (doses to about 114 µM), inactives show top-dose activity change, negative = inhibition, usual class: inhibitors | 0.56% of 390,000 active | AID 540317, 2011; also: potency is read from the fitted curve at half-maximal effect; nearly all actives have a fitted effect of over 70% in size
Target sequence (P83916 whole entry, looked up): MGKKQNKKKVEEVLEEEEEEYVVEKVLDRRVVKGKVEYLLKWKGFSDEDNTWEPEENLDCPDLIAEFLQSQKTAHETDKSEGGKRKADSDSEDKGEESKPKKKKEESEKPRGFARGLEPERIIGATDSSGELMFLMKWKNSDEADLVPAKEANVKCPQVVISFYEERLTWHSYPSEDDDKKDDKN
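AlphaScreen: HP1-beta (50 nM) preformed 30 min with biotin-H3(1-18)K9me3 peptide (50 nM) in PBS pH 7.4, 0.01% Tween-20. Compound added for 30 min at RT, then streptavidin donor/nickel chelate acceptor beads (10 ug/mL) for 30 min.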
Active calls of the source: *; ? = inconclusive; · = not tested or not shown; [ ] = another dose, or the depositor's remark. Hits are enriched below; roughly 5.7% of the tested compounds scored in any of these assays. Unless noted, calls follow the shape of the dose curve; as a rule, active = well fitted inhibition curve with a large enough effect; inconclusive = small, poorly fitted or top-dose-only effect; inactive = no such curve, though single readings can be large or run the other way.

SMILES	PI5P4K alpha inh	KDM4E inh	BAZ2B block	JMJD2A Tudor inh	L3MBTL1 inh	HP1b binding inh
COc1ccc(CCNC(=S)NC2CCN(Cc3ccccc3)CC2)cc1OC	6.2	5.7%	-34.5%	-25.9%	-21.4%	35.7%
COC(=O)c1ccc2c(c1)C(C)(C)C(/C=C/c1ccccc1O)=[N+]2C	·	?	8.91µM*	56.2µM*	-21.1%	?
CCCCNC(=O)C1CCN(c2nc3ccccc3nc2C(F)(F)F)CC1	·	·	4.9%	2.9%	·	17.4%
Cc1ccc(C(=O)N2CCN(c3ccc(NC(=O)c4cc(C)cc(C)c4)cc3)CC2)cc1	10.2	·	-9.1%	-2.2%	·	38.3%
O=C(c1ccc(Br)cc1)N(Cc1ccco1)c1ccccn1	·	·	?	-24.5%	·	20.1%
CC(Sc1nc(-c2ccccc2)c(C#N)c(=O)[nH]1)C(=O)Nc1ccc(F)cc1 (stereo unspecified)	·	·	-14.3%	-26.5%	·	19.8%
CCOC(=O)C1=C(CN(CC)Cc2ccccc2)NC(=O)NC1c1ccc(Cl)cc1 (stereo unspecified)	·	·	·	-21.0%	·	21.7%
COc1ccc(N2CCN(C(=O)C3CCCN(S(=O)(=O)c4ccc(F)cc4)C3)CC2)cc1 (stereo unspecified)	-2.8	·	39.8µM*	-31.6%	·	-16.6%
Oc1c(C(c2ccccc2)N2CCc3ccccc3C2)sc2ncnn12 (stereo unspecified)	-12.5	-2.3%	12.1%	31.6µM*	?	?
C/C=C(\C)C(=O)NCCN1C2=NC[C@@H](Cc3ccccc3)N2C[C@@H]1Cc1ccc(OC)cc1	0.3	·	·	?	·	4.4%
O=c1[nH]c2ccc(S(=O)(=O)N3CCN(S(=O)(=O)c4ccc5c(c4)OCCO5)CC3)cc2[nH]c1=O	·	·	·	-19.9%	·	·
CCN(CC)CCNS(=O)(=O)c1ccc(OC)c(Br)c1	10.0	-6.2%	8.0%	56.2µM*	·	28.1%
OC(CNCc1ccccc1)Cn1ccc2ccccc21 (stereo unspecified)	0.0	?	?	22.4µM*	-4.0%	?
O=C(/C(=C/O)N=Nc1ccccc1)c1cccs1	-11.6	-2.5%	22.4µM*	-17.3%[11.4 µM]	-24.9%	44.7µM*
O=C(c1ccc(=O)oc1)N1CCOCC1	-2.9	-2.4%	50.1µM*	44.7µM*	4.47µM*	22.4µM*
CCOc1ccc(NC(=O)COC(=O)C2CC2C)cc1 (stereo unspecified)	1.9	·	·	-4.1%	28.8%	27.8%
CCOCCCn1c(SCC(=O)Nc2ccc(F)cc2)nc2c(sc3ccccc32)c1=O	·	·	2.6%	-17.7%	·	9.3%
COc1ccc(C(=O)NNC(=S)NC(=O)c2cccnc2)cc1	5.4	4.4%	8.8%	-5.8%	2.9%	17.8%
COc1cccc2c1Oc1ncccc1N(C(=O)Nc1ccc(F)c(Cl)c1)C2	·	·	37.2%[57.1 µM]	-15.5%	·	37.0%
O=C(c1cc2ccccc2cc1O)N1CCN(c2ccccn2)CC1	-0.6	·	-4.6%	-24.8%	·	-23.2%
CC(=O)Oc1ccc2c(=O)c(/C=N/c3cc(=O)[nH]c(=S)[nH]3)coc2c1	-90.9*	-27.5%	-24.2%	-20.0%	-13.1%	19.9%
CN(C)S(=O)(=O)c1ccc(C(=O)OCC(=O)NCc2ccco2)cc1	-11.0	-4.9%	50.1µM*	-9.8%[11.4 µM]	?	20.4%
Cn1nnc2c(NCc3ccccc3)ncnc21	·	·	2.7%	9.1%	·	16.4%
Cc1ccc(S(=O)(=O)N2CCN(CC(=O)N/N=C/c3ccc(C)o3)CC2)cc1	-2.2	3.5%	-2.8%	-29.5%	0.8%	18.8%
COCCN1C(=O)C(=O)/C(=C(/O)c2ccc(S(=O)(=O)N3CCCCC3)cc2)C1c1ccc(O)c(OC)c1 (stereo unspecified)	2.9	·	-11.5%[57.1 µM]	89.1µM*	·	48.4%
SMILES	PI5P4K alpha inh	KDM4E inh	BAZ2B block	JMJD2A Tudor inh	L3MBTL1 inh	HP1b binding inh
O=c1ccc2[n+]([O-])c3ccc(O)cc3oc-2c1	-23.4	?	10µM*	-19.6%	3.16µM*	?
CN1CCCC1CCNc1ncnc2ccc(-c3ccc4c(c3)OCO4)cc12 (stereo unspecified)	·	·	·	-27.7%	·	·
S=c1[nH]nc(COc2ccc(Cl)cc2)o1	·	-12.9%	-5.3%	79.4µM*	13.8%	6.7%
Cn1cccc1/C=C1\CCC/C(=C\c2cccn2C)C1=O	9.6	-16.1%	22.4µM*	56.2µM*	·	22.4µM*
C=CCC1(O)CCOc2ccccc21 (stereo unspecified)	·	-2.2%	·	·	·	·
CC(=O)Nc1nnc2n1CCS2	·	·	-4.3%	22.4µM*	·	-7.7%[57 µM]
CCN(CC)C(=O)COc1ccc(/C=N/NC(=O)c2cc(-c3ccccc3OC)nc3ccccc23)cc1OC	3.3	·	·	-26.3%	·	2.0%
CC(C)(C)C(=O)N1CCn2c1nc1ccccc12	3.1	-7.3%	56.2µM*	-13.7%	-8.2%	-3.1%
CC1CCCC(C)N1C(=O)CSc1ncccn1 (stereo unspecified)	-1.2	·	1.7%	-14.0%	·	-6.6%
COc1cccc2c(=S)c(CCC(C)=O)c(C)[nH]c12	-25.5	-6.3%	-7.6%	10µM*	45.4%	?
COc1ccc(N2CCN(C(=O)C3CCN(S(=O)(=O)c4ccc(F)cc4)CC3)CC2)cc1	8.5	-12.7%	?	-28.0%	?	6.5%
COCCNCCCCOc1ccccc1-c1ccccc1	-1.3	?	56.2µM*	3.16µM*	2.3%	?
O=S1(=O)N=C(Oc2ccccc2)c2ccccc21	-6.2	-0.4%	5.9%	89.1µM*	0.0%	9.9%
COc1ccc(C(C)=O)cc1Cn1nnc(-c2ccccc2Br)n1	-8.8	·	56.2µM*	-6.2%	·	28.2%
Oc1cccc(C2c3[nH]c4ccccc4c3CCN2Cc2ccc3c(c2)CCO3)c1 (stereo unspecified)	-1.9	-19.9%	44.7µM*	56.2µM*	?	-34.5%
COc1cc(OC)cc(C(=O)Nc2cccc(NC(=O)c3ccccc3)c2)c1	6.6	·	-4.7%	-27.5%	·	?
O=C(N/N=C/c1cc([N+](=O)[O-])ccc1O)C1C2CCCCC21 (stereo unspecified)	·	?	44.7µM*	·	5.0%	·
CCC(Oc1ccccc1)C(=O)Nc1ccc(OCc2cc(=O)n3ccc(C)cc3n2)cc1 (stereo unspecified)	·	·	6.1%	12.7%	·	26.9%[57 µM]

Source: PubChem (National Center for Advancing Translational Sciences (NCATS))
